The text below walks through data of PubChem BioAssay (NCI).

Structures are written as SMILES. The panel holds about 83,000 compounds, 20% with a hit somewhere; the sample as a whole holds those more often.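 The endpoint reported here, percent growth, reads 100 for growth as untreated, 0 for no net growth and -100 for all cells dead.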 Values without a mark were called inactive. Active and inactive are the calls of the source. Rule for the calls: active = growth percent below 10; inactive = the rest.

What all share (assay): NCI-60 one-dose screen, 48 h (100 = growth as untreated, 0 = no growth, -100 = all killed)
Holding throughout (conditions): 10 µM unless noted

Test [1] has as its system NCI-H23 lung.
The subject of test [2] is NCI-H226 lung.
For test [3], the system named is NCI-H322M lung.
Test [4] deals with HOP-62 NSCLC.
Test [5] deals with NCI-H460 lung.
The subject of test [6] is HOP-92 NSCLC.
For test [7], the system named is NCI-H522 lung.
Test [8] concerns A549/ATCC NSCLC.
In test [9] the test system is 786-0 renal.
Test [10] has as its system COLO 205 colon.
The test system of test [11] is DU-145 prostate.
In test [12] the test system is K-562 leukemia.
Test [13] deals with MALME-3M melanoma.
Test [14] concerns MDA-MB-231 breast.
For test [15], the system named is RXF 393 renal.
Test [16] relates to SF-268 CNS.
For test [17], the system named is SF-295 CNS.
The subject of test [18] is SF-539 CNS.
In test [19] the test system is UACC-257 melanoma.
For test [20], the system named is M14 melanoma.

For the compound `Nc1cc(-c2c[nH]c3ccc(F)cc23)nc2cc(-c3c[nH]c4ccccc34)nn12`, the growth was -12.7% (active) in test [1]; 52.9% in test [2]; 30.2% in [3]; 1.04% (active) in test [4]; 3.08% (active) in test [5]; -9.18% (active) in test [6]. Moreover, the growth in test [7] was -49.9% (active); in test [8], 9.83% (active); in [9] it was -81% (active); in test [10], -88.8% (active); in test [11] it was 26.9%; in test [12], 5.2% (active). Also, the growth in [13] is -28% (active); in [14] it was -65.5% (active); in test [15] it was 36.5%; in test [16], 35.4%; in test [17], -66% (active); in [18], -74.8% (active). For the same compound, the growth in test [19] is -63.3% (active); in test [20] it was -23.1% (active).
Take `Cc1cc(C(NC(=O)CCCCCNc2cccc3c2C(=O)N(C2CCC(=O)CC2=O)C3=O)c2cccc(N(C)C)c2)c(O)c2ncccc12` (stereo not given): the growth was 24% in [1]; -1.45% (active) in [2]; 13.7% in test [3]; -22.6% (active) in test [4]; 5.72% (active) in [5]; -10.4% (active) in [6]. Also, the growth in test [7] is 13%; in test [8], 11.7%; in test [9] it was 2.23% (active); in test [10] it was 7.54% (active); in test [11] it was 27.5%; in test [12], 9.86% (active). Moreover, the growth is -11.8% (active) in test [13]; -22.2% (active) in [14]; 32.1% in [15]; 20.5% in test [16]; 2.01% (active) in test [17]; 1.5% (active) in [18]. Moreover, the figures for the growth in test [19] and in [20] were 1.91% (active) and -26.5% (active), respectively.
`CCC(=O)c1c2c(c3ccc4c5ccccc5ccc4n13)C(=O)c1ccccc1C2=O`: the growth in test [1] was 44.5%; in test [2] it was 45.7%; in test [3], 59.1%; in [4], 81.7%; in test [5] it was 6.66% (active); in test [6], 117%. Also, the growth in test [7] was 86.8%; in test [8], 31.7%; in test [9], 96.4%; in test [10], 75.8%; in [11] it was 20.3%; in test [12], 96.7%. Besides, the growth in test [13] was -87.5% (active); in test [14], 83%; in test [15], 109%; in test [16], 95.4%; in test [17] it was 65.8%; in [18], 77.8%. For the same compound, the growth in [19] is 71.6%; in test [20], 24.6%.
As to `O=C(CSc1nnc(-c2ccc(-c3nc4ccc(Cl)cc4[nH]3)cc2)o1)Nc1ccc(Br)cc1`, the growth in test [1] was -34.7% (active); in test [2], -46.9% (active); in test [3], 9.95% (active); in test [4], -31.1% (active); in test [5], -72.3% (active); in [6], -7.8% (active). In addition, the growth was -23.3% (active) in [7]; -38.9% (active) in test [8]; -44.1% (active) in test [9]; 94.1% in test [10]; 39.1% in test [11]; 15% in test [12]. Further, the growth in test [13] is -20.2% (active); in test [14], -76% (active); in test [15], -50.9% (active); in [16], 28.5%; in [17] it was 8.38% (active); in [18], -96.3% (active). The growth in test [19] was 13.1%; in test [20], 2.92% (active).
Take `O=C(NN1C(=O)/C(=C/C=C/c2ccc([N+](=O)[O-])o2)SC1=S)c1ccc([N+](=O)[O-])cc1`: the growth is -88.4% (active) in [1]; -83.3% (active) in [2]; -100% (active) in test [3]; -100% (active) in test [4]; -48.9% (active) in [5]; -84.2% (active) in test [6]. In addition, the growth in test [7] was -88.7% (active); in test [8], -93% (active); in test [9] it was -80.1% (active); in test [10], -94.1% (active); in test [11], -100% (active); in test [12], 4.2% (active). Besides, the growth is -91.3% (active) in test [13]; -99.7% (active) in test [14]; -88.6% (active) in test [15]; -82.3% (active) in test [16]; -97.5% (active) in [17]; -100% (active) in [18]. Moreover, the growth in test [19] is -82.2% (active); in [20], -82.5% (active).
For the compound `Cn1cc(-c2cc3nc(-c4cn(C)c5ncccc45)cc(N)n3n2)c2cc(F)ccc21`, the growth is 21.2% in test [1]; 3.92% (active) in test [2]; 52.1% in test [3]; -14.7% (active) in test [4]; 37.6% in [5]; -0.741% (active) in test [6]. Also, the growth in test [7] is 22.7%; in [8], 19.6%; in [9] it was 17.6%; in test [10], 47.1%; in test [11] it was 21.8%; in test [12], 20.7%. Besides, the growth in test [13] is 62%; in test [14], 3.66% (active); in [15], -14.4% (active); in [16], 52.3%; in test [17] it was 28.3%; in [18], 12.8%. In addition, the growth was 72.7% in test [19] and 71.2% in test [20].
Take `N#Cc1ccc(C(=O)NNC(=O)CSc2nc3sc4c(c3c(=O)n2-c2ccc(Cl)cc2)CCCC4)cc1`: the growth was 33.2% in [1]; 54.1% in test [2]; 51.7% in test [3]; 7.62% (active) in [4]; 51.8% in [5]; 45.6% in test [6]. Also, the growth in [7] is 61.5%; in test [8] it was 61.9%; in test [9], 75.5%; in test [10], 110%; in [11], 70.4%; in [12], 63.4%. For the same compound, the growth in test [13] was 39.5%; in test [14] it was 3.65% (active); in test [15], 47.5%; in [16], 92.7%; in [17], 62.7%; in [18], -43.9% (active). The growth in test [19] is 91.4%; in test [20], 44.7%.
As to `O=C(c1ccc(O)cc1)C1[C@H](c2ccccc2Br)[C@@H](c2ccccc2)NC12C(=O)Nc1ccccc12` (stereo not given in full), the growth in test [1] was 34.3%; in [2], 53.3%; in [3], 61.6%; in test [4], 59.8%; in [5], 33.1%; in test [6], 38.8%. Besides, the growth in test [7] is -21.1% (active); in [8], 22.9%; in test [9], 28.8%; in test [10], 28%; in test [11] it was 63.1%; in [12], 29.4%. For the same compound, the growth was 71.6% in [13]; 41% in [14]; 20.8% in test [15]; 49.1% in [16]; 27.9% in test [17]; 55% in test [18]. Besides, the growth is 45.8% in test [19] and 58.6% in [20].
